The supplement of paper PMC6555819

Assays:
Test in all cases: PBM binding z-score (relative to random genomic background probes); higher = stronger binding; sequences stand for … in GC…GCGATTGACAGCGTAGAATGAAGG
[1] = system: PPARg:RXRa DBDmut IVT, anti-RXR (DBD mutation: RXRa K156A/R161A, NR concentration 270 nM, RXRa partner concentration 90 nM)
How it was run: (§1)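 Antibodies against each partner of ligand-free nuclear receptor dimers (one per run) detected binding on custom Agilent 4×180K protein-binding microarrays after 1 h incubation. The double-stranded probes had 34-nt variable regions carrying direct-repeat seeds, single-nucleotide variants, half-site ablations and random human genomic background sequences. Binding z-scores, from regression-normalized fluorescence, use the random background probes as reference.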

[2] = system: PPARg:RXRa IVT, anti-PPARg (NR concentration 270 nM, RXRa partner concentration 90 nM)
How it was run: as §1

[3] = system: PPARg DBDmut:RXRa IVT, anti-PPARg (DBD mutation: PPARg1 K132A/R137A, NR concentration 270 nM, RXRa partner concentration 90 nM)
How it was run: as §1

[4] = system: PPARg DBDmut IVT, anti-PPARg (DBD mutation: PPARg1 K132A/R137A, NR concentration 270 nM)
How it was run: as §1

[5] = system: PPARg homodimer (NR concentration 180 nM)
How it was run: as §1

[6] = system: PXR:RXRa (NR concentration 270 nM, RXRa partner concentration 90 nM)
How it was run: as §1

[7] = system: PXR homodimer (NR concentration 270 nM)
How it was run: as §1

[8] = system: RARa:RXR (NR concentration 270 nM, RXRa partner concentration 90 nM)
How it was run: as §1

[9] = system: RARa homodimer (NR concentration 270 nM)
How it was run: as §1

[10] = system: RARb:RXRa (NR concentration 270 nM, RXRa partner concentration 90 nM)
How it was run: as §1

| Sequence | PBM binding z-score [1] | PBM binding z-score [2] | PBM binding z-score [3] | PBM binding z-score [4] | PBM binding z-score [5] | PBM binding z-score [6] | PBM binding z-score [7] | PBM binding z-score [8] | PBM binding z-score [9] | PBM binding z-score [10] |
| --- | --- | --- | --- | --- | --- | --- | --- | --- | --- | --- |
| GGAACGAGGGCATTCGAGTTGATACCATGGCGAT | 3.16 | 2.33 | 1.32 | -0.701 | 0.6 | 4.1 | 1.75 | 2.07 | -0.391 | 1.93 |
| GCGACTGGGGCATCATCAGGTTACCATAACTTAA | 4.15 | 3.3 | -0.137 | -0.42 | 0.121 | 0.266 | -0.0234 | 1.05 | -0.63 | 0.767 |
| ACTATTAGTTGAGACGAGGGCAACGGATAGGTTG | -0.0332 | 0.424 | 0.418 | 0.955 | 0.155 | 1.32 | 0.265 | 1.26 | 0.262 | 0.843 |
| TCGAGTAGGTTAGCGGCATTCAGAATGGCGTCGA | 1.81 | 0.944 | -1.28 | -0.893 | -1.05 | -0.724 | -0.924 | -0.504 | -1.29 | 0.21 |
| TTACCAAGGTGATGGTCGTTGATCCCTCTGTAGA | 1.08 | 1.23 | -0.135 | 0.288 | 0.359 | -0.171 | -0.42 | 0.272 | 0.249 | 0.312 |
| CCTAGTTGGACAGGAGGTCACACACCGGATATGA | 0.493 | 2.64 | 0.73 | 0.338 | 3.06 | 4.13 | 1.32 | 4.3 | 1.71 | 3.23 |
| CCGATTAGTTGACCATAAGGGCAACCGAAGCTCG | 0.626 | 0.151 | 0.0233 | -0.144 | 0.907 | 0.523 | 0.00458 | 0.703 | 0.65 | 1.46 |
| CCGACTGGGGCAATGTTACCATAACGCACAGCCA | 3.67 | 2.99 | -0.638 | -0.759 | 0.142 | -0.771 | -0.41 | -0.456 | 0.0364 | 0.351 |
| CGAACGAGGGCATGAGTTGATAGCAAATGCCGAT | 3.29 | 2.03 | -0.334 | -0.825 | -0.0859 | 0.562 | -0.209 | 0.5 | -0.431 | 2.11 |
| CGTCCAAGGTCATAGGAGATCAGTGAAGACAGAT | 3.22 | 3.43 | 1.2 | 0.671 | 2.99 | 4.44 | 1.37 | 4.47 | 0.926 | 4.89 |
| GCTCGGAGGACAAGGTCGGAGCTTTGTCCGTAGA | -1.06 | -0.138 | -1.21 | -1.93 | -0.925 | -0.155 | -0.823 | 0.146 | -1.12 | 1.59 |
| CCTTACGGGTCACGAGGTGATAGCACGACGAGCG | 3.97 | 5.24 | 1.17 | 1.06 | 3.17 | 3.69 | -0.0631 | 5.02 | 0.649 | 4.27 |
| TATACAGGGTCAAAGGCGAGAGTACGAATGTCGA | 2.19 | 4.69 | 2.38 | 1.65 | 2.22 | 3.85 | 0.6 | 4.91 | 0.979 | 4.45 |
| AGTCAAAGTTCACTAGGTAAGGTAAGATTCAGCT | 1.79 | 4.24 | 1.06 | 0.795 | 2.55 | 3.83 | 2.61 | 3.3 | 1.36 | 4.8 |
| TCATCTAGGTAAATGCTAGGTGAAAGTCCGATCT | 3.81 | 3.11 | 1.09 | 0.995 | 0.213 | 0.375 | -0.263 | 0.578 | -0.0135 | 0.219 |
| ACTTACGGGTCAACGAGGTTATAACACGCGTATA | 3.68 | 4.21 | 3.33 | 2.76 | 4.28 | 5.81 | 4.42 | 5.84 | 2.39 | 4.37 |
| CGAACTAGGTCATTGACAGGGCAGTGAATAGTAA | 8.27 | 7.87 | 2.56 | 1.37 | 2.24 | 1.69 | 0.134 | 2.69 | 0.301 | 3.72 |
| TGAATCAGGTTAAAGATCAGGGAACGTGGCGTCG | 2.15 | 3.33 | 0.98 | 0.175 | 0.529 | 0.343 | -0.173 | 1.17 | 0.262 | 0.993 |
| GCTATAAGTTGAAAGGGCAACCGAATGATTCTCG | 0.434 | 0.831 | 0.223 | 0.266 | 1.11 | 1.41 | 0.107 | 2.56 | 0.129 | 2.46 |
| ATCGAACGGTCGTGAGGTGAGTATACAGAAAGGC | -0.977 | 0.391 | 0.438 | 0.339 | 0.0797 | 0.0108 | -0.33 | 0.461 | 0.0209 | 1.08 |
| TTACCAAGGTGAGATGAGGTCGTTGATCCAACTC | 1.15 | 2.16 | -0.0123 | 0.496 | 0.827 | 5.21 | 0.58 | 2.44 | 0.0224 | 1.83 |
| AGAATGAGGTTACCAACGATCAGGGAAACGCTTG | 3.37 | 3.5 | 0.997 | 1.46 | 0.587 | 0.991 | -0.0709 | 2.01 | -0.203 | 1.83 |
| TTACCAAGGTGAGCTGAGGTCGTTGGTCCAACTC | 1.42 | 1.75 | -0.48 | -1.25 | -0.363 | 4.68 | 0.529 | 1.63 | -1.02 | 1.72 |
